Bioassay records (PubChem)
In the library only some 2.4% were active in any assay of this set; here they are far more common.
D2 ag-1: agonists of human D2 dopamine receptor (beta-arrestin); P14416; DiscoveRx PathHunter D2 beta-arrestin, luminescence, 90 min; 100% = 57 uM dopamine signal; activation, % (concentration not given with the values); 360,000 tested, 0.084% active; in the data active = activation above about 40%
Target sequence (P14416 whole entry, looked up): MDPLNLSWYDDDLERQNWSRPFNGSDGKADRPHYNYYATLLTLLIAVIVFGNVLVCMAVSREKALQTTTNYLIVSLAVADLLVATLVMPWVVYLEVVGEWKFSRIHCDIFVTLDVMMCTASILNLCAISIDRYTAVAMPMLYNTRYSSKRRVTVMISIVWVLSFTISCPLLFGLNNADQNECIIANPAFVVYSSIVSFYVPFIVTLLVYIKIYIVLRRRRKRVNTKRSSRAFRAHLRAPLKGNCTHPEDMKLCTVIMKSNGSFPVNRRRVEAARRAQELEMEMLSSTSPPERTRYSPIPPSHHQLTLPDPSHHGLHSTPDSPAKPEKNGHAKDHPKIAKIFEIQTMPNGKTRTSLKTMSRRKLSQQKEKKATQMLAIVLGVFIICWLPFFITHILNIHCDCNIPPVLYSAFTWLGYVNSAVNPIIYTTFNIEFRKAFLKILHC
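DiscoveRx PathHunter D2 beta-arrestin cells (2,100/well) attached overnight, then compound-stimulated 90 min at 37 C in HBSS/10 mM HEPES/0.1% Tween-20 buffer; beta-galactosidase complementation read by luminescence after 1 h at ambient temperature. Dopamine 57 uM final (EC100) as control.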
D2 ag-2: D2 dopamine receptor (human) agonism; HEK293 T-REx D2 cells, calcium flux agonist mode; activation, % at 2 µM; 340,000 tested, 0.53% active;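 active = activation over 3 SD above normal in the single-dose calcium agonist read, cut at about 30% in these data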; note: 0% is about no effect
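Tetracycline-induced HEK293 Trex cells with D2 receptor force-coupled to calcium signaling, plated overnight at 30 C and loaded with no-wash calcium dye. Calcium flux read kinetically for 180 s after compound addition; responses flag agonists.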
D2 PAM-1: D2 dopamine receptor (human) potentiation. P14416. HEK293 T-REx D2, calcium flux, EC20 dopamine potentiation. potentiation, % at 10 µM. 340,000 tested, 0.34% active;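 active = potentiation over 3 SD above the plate norm, cut at about 30% in these data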; note: 0% is about no effect
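Potentiation of an EC20 dopamine calcium response measured kinetically over 180 s, after a preceding 180 s compound-only read flagging agonists. Cells: inducible Hek293 Trex D2 line, 4000/well, cultured overnight at 30 C before dye loading.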
D2 antagonist: antagonizes the human D2 dopamine receptor. P14416. HEK293 TREx D2 cells, calcium flux, dopamine EC80. inhibition, % at 10 µM. 340,000 tested, 2% active. AID 485344; in the data active = inhibition above about 30%; inactive = below that, where a call was filed; note: 0% is about no effect
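Read-out: kinetic calcium fluorescence (1 cycle/s) in inducible HEK293 T-REx D2 cells after an EC80 dopamine addition that followed 180 s compound preincubation. Loss of the dopamine response indicates antagonism.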
D2 PAM-2: human D2 receptor positive allosteric modulation | P14416 | DiscoveRx D2 beta-arrestin cells, luminescence, 90 min; 100% = 57 uM dopamine signal | potentiation, % (no concentration beside the values) | 360,000 tested, 0.23% active; in the data active = potentiation above about 50%
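PathHunter beta-arrestin assay in DiscoveRx D2 cells. Compounds were added with an EC20 of dopamine (50 nM final) for 90 min at 37 deg C. Luminescence was read 1 h after detection reagent, with 57 uM dopamine as the EC100 control.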
The depositor's hits bear a star; u = inconclusive; x = no result given.

SMILES | D2 ag-1 | D2 ag-2 | D2 PAM-1 | D2 antagonist | D2 PAM-2
O=C(CCNS(=O)(=O)c1ccc(Br)s1)Nc1ccc(Br)cc1 | x | -0.5 | x | x | x
COc1ccccc1N1CCN(CCCCN2C(=O)C3CCCN3C2=O)CC1 (configuration not stated) | 1.9 | x | x | x | -24.3
O=S(=O)(c1ccccc1)N1CCC(N2CCN(c3ccccc3)CC2)CC1 | x | 74.0* | -24.5 | 70.7* | x
Cc1ccc(NC(=O)C(C)[n+]2ccccc2)cc1[N+](=O)[O-] (configuration not stated) | -2.9 | -0.2 | -18.5 | 59.9* | -18.7
Oc1c(C(c2ccccc2F)N2CCN(c3ccccc3F)CC2)sc2nc(-c3ccco3)nn12 (configuration not stated) | x | 0.9 | 1.0 | x | x
C=CCn1c(SCC(=O)Nc2ccc(O)cc2)nc2sc(CC)cc2c1=O | 2.4 | -1.3 | 3.3 | 31.1* | -2.2
COc1cccc(Cn2cccc(NC(=O)NC3CCCCC3)c2=O)c1 | -0.4 | 0.0 | 30.6* | 28.5 | -7.4
O=C(NCC(c1cccs1)N1CCOCC1)c1ccccc1NS(=O)(=O)c1cc([N+](=O)[O-])ccc1Cl (configuration not stated) | -1.6 | -0.8 | 12.0 | 33.0* | -8.5
O=S(=O)(c1ccccc1)N1CCN(c2ccccc2)CC1 | 0.3 | -0.2 | -0.6 | -12.9 | -9.6
CC(C)C(C(=O)Nc1ccc2c(c1)OCCO2)N1C(=O)c2ccccc2C1=O (configuration not stated) | -4.2 | 0.6 | -6.3 | -5.1 | -7.7
Cc1csc(/C(=N/OC(=O)c2ccco2)C(N)=O)n1 | -4.3 | -0.3 | 3.8 | 41.7* | -2.6
O=C(NC1CCN(Cc2ccc(Cl)c(Cl)c2)CC1)c1ccccc1 | 2.5 | -2.1 | -29.3 | 81.0* | -37.2
O=c1cc(N2CCOCC2)[nH]c(=O)n1-c1ccc(Cl)cc1 | -3.5 | -0.1 | -4.1 | 41.1* | -11.8
CC(=O)c1c(C)oc2ccc(N(C(=O)Oc3ccccc3)S(=O)(=O)c3ccc(C(C)(C)C)cc3)cc12 | x | -1.0 | -18.9 | x | x
CCCn1c(=O)n(-c2ccccc2Cl)c(=O)c2sc3ccccc3c21 | x | x | 24.7 | x | x
CCCS(=O)(=O)N1CCCC(C(=O)NCCCN2CCN(c3ccccc3F)CC2)C1 (configuration not stated) | 14.2 | 68.7* | -18.8 | 38.1* | -18.6
CC(C)(C)c1ccc(C(=O)N2CC(=O)Nc3ccc(F)cc3C2c2ccc(F)cc2)cc1 (configuration not stated) | x | 8.1 | -17.5 | x | x
Cc1ccc(F)cc1NC(=O)CCOc1ccccc1 | 0.3 | -0.8 | -6.0 | 31.6* | -5.7
CCCCN1CCC(COC(=O)c2cc(Cl)c(N)c3c2OCCO3)CC1 | 0.7 | -0.3 | -19.3 | 64.1* | -24.1
CCOCCCNC(=O)c1cc2c(=O)[nH]c3ccccc3c2s1 | u | 38.6* | -13.3 | 58.4* | 8.4
NC(=O)c1ccc(NC(=O)CN2CCOCC2)cc1 | 0.2 | 0.2 | -4.8 | -5.8 | -13.0
COc1cccc(-c2cc(C(F)(F)F)n3ncc(C(=O)N4CCc5ccccc5C4)c3n2)c1 | -5.8 | -1.7 | 5.0 | 50.0* | -2.9
COc1ccc(C2(CNC(=O)C(=O)Nc3ccc(C)c(Cl)c3)CCCC2)cc1OC | x | 1.7 | -0.4 | x | x
O=C(CCCn1c(=O)c2sccc2n(Cc2c(F)cccc2Cl)c1=O)NCc1ccccc1 | x | -2.0 | 10.8 | x | x
CN(CC(=O)Nc1cc(S(=O)(=O)N2CCCC2)ccc1Cl)Cc1ccc2c(c1)OCO2 | -2.1 | -0.6 | -16.3 | 31.7* | -7.5
CCOc1ccccc1N1CCN(C(=O)c2ccc(-c3ccc(OC(C)=O)cc3)cc2)CC1 | -1.4 | -2.3 | -0.2 | 30.7* | -4.2
O=C1CSc2ccc(S(=O)(=O)NCc3ccc(Cl)cc3)cc2N1 | 8.0 | 0.0 | -0.1 | 36.0* | 0.4
c1csc(CSc2nc3ccccc3s2)c1 | -1.0 | 0.4 | 13.4 | 39.1* | 7.4
CN(C)/C=C1\C=C2C(=O)c3ccccc3N2C1=O | 4.8 | 95.5* | -6.6 | 18.1 | 3.7
Cc1cc(C)c(N=Cc2c(O)n(-c3nccs3)c(=O)c3ccccc23)c(C)c1 | -2.6 | 1.0 | -27.0 | 41.0* | -32.8
